Measurements as given in PubChem BioAssay AID2099 (Broad Institute, 2009).
The campaign covered roughly 330,000 compounds. About 230 (0.07%) were called active.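 The calls were made as follows: active = more than half of a compound's replicate wells show inhibition beyond 50%, single wells judged on their own value; inconclusive = some, but no more than half, of replicates pass 50% inhibition; inactive = no replicate passes 50% inhibition.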 Many of the other results were omitted from the sample, so actives are more common in it than they were.

Biological target: Lysine-specific demethylase 4C (Homo sapiens) (UniProt Q9H3R0)
Test: inhibitors of GASC-1 histone demethylase, primary screen, biochemical, fluorescence, DELFIA europium (AID 2099);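 also: signal counts dimethyl H3K9 product captured on neutravidin plate; 0% = median of DMSO wells and 100% = 0.3 times that DMSO median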
Settings: GST-JMJD2C(1-420) H3K9me3 demethylation, at 2.35 µM, stronger effect = higher value

Lysine-specific demethylase 4C (Homo sapiens), sequence (Q9H3R0 1-420 limits assumed): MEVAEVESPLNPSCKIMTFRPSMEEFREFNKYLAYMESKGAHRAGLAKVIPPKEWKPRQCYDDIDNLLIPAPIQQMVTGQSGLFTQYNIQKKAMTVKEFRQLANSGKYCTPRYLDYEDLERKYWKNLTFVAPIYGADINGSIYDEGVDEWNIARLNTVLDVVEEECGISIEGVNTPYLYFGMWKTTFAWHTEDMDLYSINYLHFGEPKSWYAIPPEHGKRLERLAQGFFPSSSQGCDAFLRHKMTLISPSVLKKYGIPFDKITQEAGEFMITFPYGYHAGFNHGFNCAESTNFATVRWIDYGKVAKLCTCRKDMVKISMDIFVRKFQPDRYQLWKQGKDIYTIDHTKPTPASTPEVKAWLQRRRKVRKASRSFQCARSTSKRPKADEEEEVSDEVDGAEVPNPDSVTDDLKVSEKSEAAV

inhibition, active:
N#Cc1c(N2CCCCC2)nc(N)c2c(N)nc(SCC(=O)O)cc12 65.6%, O=C(OCC1O[C@@H](OC(=O)c2cc(O)c(O)c(O)c2)[C@@H](OC(=O)c2cc(O)c(O)c(O)c2)[C@@H](OC(=O)c2cc(O)c(O)c(O)c2)[C@@H]1OC(=O)c1cc(O)c(O)c(O)c1)c1cc(O)c(O)c(O)c1 (some centres not stated) 97.3%, Cc1cccc(-c2noc(CCC(=O)NC3CCCC3)n2)c1 54.2%, CCc1ccc(-c2nnn(Cc3nn[nH]n3)n2)cc1 57.7%, O=c1ccc2c(-c3ccccc3S(=O)(=O)O)c3ccc(O)c(O)c3oc-2c1O 79.5%, Cc1cc(NC(=O)Nc2c[nH]c(=O)[nH]c2=O)ccc1Br 53.4%

inhibition, inactive:
Cn1ccnc1-c1nnn(-c2ccc(F)cc2)n1 1.58%, CC(C)n1c(=S)[nH]c2cc(C(F)(F)F)ccc21 9.24%, CC(C)CN(C(=O)Cn1c(=O)cnc2ccccc21)C1CCS(=O)(=O)C1 (configuration not stated) 2.23%, CCCCn1c(N)c(N(CC)C(=O)/C=C/c2ccco2)c(=O)[nH]c1=O -4.8%, Nc1nc(NCC(=O)O)nc(N2CCCCCC2)c1[N+](=O)[O-] 21.9%, O=C1C=C(c2ccccc2)CCC1 -14.3%, O=C(CC(NS(=O)(=O)c1ccc(Cl)cc1)c1ccco1)NC1CCCC1 (configuration not stated) -10.3%, O=C(O)C1CCN1C1CCCCC1 (configuration not stated) -9.8%, CC(C)(C)NC(=O)NC(=O)CN1CCC(Cc2ccccc2)CC1 -22.7%, CCOc1ccc(C(C)=O)cc1COC(=O)c1cnc(Cl)c(Cl)c1 -8.14%, CC(=O)Nc1ccc(NC(=O)C(C)OC(=O)C2CC(=O)N(CCc3ccccc3)C2)cc1 (configuration not stated) 0.0499%, COc1ccc(C(CC(=O)c2ccccc2)S(=O)(=O)c2ccccc2)cc1 (configuration not stated) -0.656%, CC(=O)NCCc1ccc(S(=O)(=O)Nc2ccc(C)c(S(=O)(=O)N3CCOCC3)c2)cc1 -18.7%, Cc1ccc(C)c(NC(=O)CCC(=O)N/N=C2/CC(=O)CC(C)(C)C2)c1 3.28%, CCc1cc2c(=O)n(-c3ccccc3)c(SCC(=O)O)nc2s1 -0.0126%, COc1cc(CNCc2ccc3c(c2)OCO3)c([N+](=O)[O-])cc1OC 1.62%, O=C(N1CCCCC1)N1CCN(C(=O)N2CCCCC2)CC1 -0.997%, CCc1ccc(N2CC(O)=C(c3nc4ccccc4c(=O)[nH]3)C2=N)cc1 -0.372%, COc1ccc([N+](=O)[O-])cc1NC(=O)CC1SC(=Nc2cccc(C)c2C)N(/N=C(\C)c2ccc(C)cc2)C1=O (configuration not stated) -21.9%, Cc1[nH]c(C)c(S(=O)(=O)N2CCN(c3cccc(C(F)(F)F)c3)CC2)c1C(=O)N1CCCCC1 30%, C/C=C/C(=O)Nc1nnc(C(C)C)s1 -0.768%, CCCCn1c(N)c(N(CCOC)C(=O)c2cccc(S(=O)(=O)N(C)c3ccccc3)c2)c(=O)[nH]c1=O -2.28%, CSc1ccccc1NC(=O)c1cc(C2CC2)on1 4.43%, Nc1nc(SCC(=O)Nc2cc(C(F)(F)F)ccc2Cl)[nH]c(=O)c1NC(=O)c1ccco1 6.68%, Cc1ccc2nc(-c3ccc(NC(=O)CN(C)S(=O)(=O)c4ccccc4)cc3)sc2c1 -15.6%, CN(C)c1nc(N)nc(CSc2nnnn2-c2cccc3ccccc23)n1 -13.8%, COc1ccccc1NC1=NC(c2ccc(Cl)cc2)N=C(N)N1 (configuration not stated) 0.933%, Cc1ccccc1NC(=O)N1CCCC1C(=O)NCc1ccccc1 (configuration not stated) 5.47%, COc1ccc(C)cc1NC(=O)CCCN1C(=O)NC(C)(C)C1=O -6.72%, COc1ccccc1C(=O)Nc1cccc(C(=O)N2CCOCC2)c1 4.92%, O=C(N/C(=C\c1ccc([N+](=O)[O-])cc1)C(=O)N1CCOCC1)c1cccc(Br)c1 -3.44%, COc1ccc(CC(NC(C)=O)C(=O)N2CCN(C(=O)Nc3cccc(Cl)c3)CC2)cc1OC (configuration not stated) 3.8%, CCOc1cc(CN2CCCC(CO)(Cc3ccc(F)cc3F)C2)ccc1OC (configuration not stated) -2.58%, COc1ccc(NC(=O)CN(C)C(=O)c2cccc(S(=O)(=O)N3CCN(c4ccccc4)CC3)c2)cc1 38.9%, COc1ccc(-c2nc3n(c(=O)c2C#N)CCS3)c(OC)c1 -2.02%, Cc1ccc(NC(=O)Cn2cnc3c(OCc4ccccc4)ncnc32)cc1C 3.36%, O=C(NCc1ccc(F)cc1)C(c1ccccc1)N(C(=O)c1csnn1)C1CC1 (configuration not stated) -35.4%, CCC(=O)N1c2ccc(S(=O)(=O)NCc3ccco3)cc2CC1C (configuration not stated) 15.7%, CN1CCN(CC#CCC2(O)c3ccccc3-c3ccccc32)CC1 -1.35%, O=C(CN1C(=O)NC2(CCCCCC2)C1=O)NCc1ccc(F)cc1 2.24%, COc1ccc(-c2noc(CCCC(=O)NC3CCCC3)n2)cc1OC 0.509%, Cc1ccccc1-c1cc(C(=O)NCC2CC2)n(CC2CC(c3cccnc3)=NO2)n1 (configuration not stated) -1.99%, CCCCn1c(N)c(N(CC(C)C)C(=O)c2cccc(S(=O)(=O)N3CC(C)OC(C)C3)c2)c(=O)[nH]c1=O (configuration not stated) -2.81%, C/C(=N\NC(=O)COc1ccc(C)cc1[N+](=O)[O-])c1ccc2c(c1)OCCO2 9.39%, CCC(CO)Oc1cc(NCc2ccccc2)c2ncn(C3CCCC3)c2c1 (configuration not stated) -1.07%, O=C(Cc1cccs1)NCc1cccc(C(F)(F)F)c1 2.56%, Cc1ccc(-n2c(CNc3ccc(F)cc3)nnc2SCC(=O)N2CCOCC2)cc1 0.71%, NS(=O)(=O)c1ccc(CNC(=S)NC(=O)c2ccco2)cc1 2.82%, C=CCn1cc(Cl)cc(C(=O)Nc2ccccc2)c1=O 3.59%, OC(COc1ccc(CN2CCSCC2)cc1)CN1CCCCC1 (configuration not stated) 6.13%, CC1CN(C(=O)COC(=O)c2cccc(NS(=O)(=O)c3ccccc3)c2)CC(C)O1 (configuration not stated) -11.9%, Cc1sc2ncn(CC(=O)NCCCC(=O)N(C)Cc3ccccc3)c(=O)c2c1C 3.53%, CCCCn1c(N)c(N(CC(C)C)C(=O)c2ccc(-n3c(C)ccc3C)cc2)c(=O)[nH]c1=O -11.1%, Cc1cc(NC(=O)CCC(=O)N(Cc2ccccc2)C(C(=O)NC2CCCC2)c2ccc(C)o2)no1 (configuration not stated) -25.8%, COc1ccc(-c2nnc(SC(=O)N3c4ccccc4Sc4ccccc43)o2)cc1 -0.278%, CCCCc1ccc(S(N)(=O)=O)cc1 1.85%, CCN1CCC2(CC1)N=C(c1ccc(F)cc1)C(=S)N2C(=O)c1ccc(C)cc1 -5.72%, COc1ccccc1CNC(=O)COC(=O)c1cccs1 -6.88%, COCc1cc(C)nc2sc3c(=O)n(-c4cccc5ccccc45)nnc3c12 -7.85%, CC(C)N(Cc1nnc(-c2ccc(Cl)cc2)o1)C(=O)C1=COCCO1 0.031%, COc1ccc(NC(=O)C2CCC(CNc3c(N4CCCCC4)c(=O)c3=O)CC2)c(OC)c1 (configuration not stated) -6.37%, Cc1ccnc(NC(=O)CCNS(=O)(=O)c2ccc(C)c(C)c2)c1 7.52%, CCc1c(C)nc2c(OC)cccc2c1Cl 8.11%, CCOc1cnc(-c2c(-c3ccccc3Cl)noc2C)o1 0.379%, CCOC(=O)C(=Cc1ccccc1OC)C(=O)OCC -1.48%, OCCC1CN(Cc2ccc3nsnc3c2)CCN1C1CCCC1 (configuration not stated) -2.72%, CCCC(=O)N1CCC(CCC(=O)NC2CC2)CC1 33.1%, O=c1cc(-c2ccccc2)[nH]c2cc(F)ccc12 0.818%, c1cc(-c2nn[nH]n2)ccc1CN1CCCCC1 12.9%, Cc1ccc(S(=O)(=O)N2CCC(C(=O)OCC(=O)N(C)c3ccccc3)CC2)cc1C 10.2%, Cc1cc(=O)n2nc(N3CCC(C(=O)Nc4c(F)c(F)c(F)c(F)c4F)CC3)sc2n1 1.58%, Cc1ccsc1/C=N/n1c(=S)[nH]nc(C)c1=O -1.06%, CCOc1ccc(N(C)Cc2cc(=O)oc3ccc(OC)cc23)cc1 -5.29%, N#Cc1c(/N=C/N2CCCC2)oc(-c2ccccc2)c1-c1ccccc1 -7.68%, COC(=O)C1C(=O)CC(C)(O)C(C(=O)OC)C1c1ccc2c(c1)OCO2 (configuration not stated) -4.99%, CCOC(=O)c1ccc(NC(=S)N2CCN(c3ccccn3)CC2)cc1 21.6%, CC1CC(C)(C)CC2(C1)NC(=O)N(CC(=O)Nc1nccs1)C2=O (configuration not stated) 12%, CC(C)(C)n1nnc(CCc2nnn(C(C)(C)C)n2)n1 4.71%, COc1cccc(NC(=O)CN(C)CC(=O)c2c(N)n(Cc3ccccc3)c(=O)n(C)c2=O)c1 -0.288%, Cc1noc(NS(=O)(=O)c2ccc(N3CC(O)=C(c4ccccc4)C3=N)cc2)c1C -10.1%, O=C(CSCc1c(Cl)cccc1Cl)NN1C(=O)c2ccccc2C1=O -14.7%, Cc1nn(C)c(Cl)c1CN1CCC(Oc2ccc(C(=O)N3CCCC3)cc2)CC1 36.3%, COCCCn1c(SCC(=O)Nc2oc(C)c3c(C)n[nH]c(=O)c23)nc2sc3c(c2c1=O)CCC3 -6.89%, CCN(C(=O)CSc1ncnc2sccc12)c1c(N)n(Cc2ccccc2)c(=O)[nH]c1=O -1.94%, Cc1ccc(NC(=O)Nc2ccccc2)c(Br)c1 14.6%, COc1cc(OC)cc(-c2nnc(N(C)C(=O)c3ccncc3)s2)c1 -7.55%
